{"source": "paper PMC4336329", "about": "(PLoS ONE, 2015)", "note": "About 14,000 (4.5%) of roughly 310,000 compounds showed an effect of 50% or more. The effect is printed as a negative number. The list comes from a sample in which strong results are over-represented; it also holds similar structures and randomly drawn compounds.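 Also: peak tail current of the secondary pulse compared with the same well before compound.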"}
{"biological_target": "human ether-à-go-go-related gene (hERG) potassium channel (human, UniProt Q12809)", "sequence (Q12809 whole entry, looked up)": "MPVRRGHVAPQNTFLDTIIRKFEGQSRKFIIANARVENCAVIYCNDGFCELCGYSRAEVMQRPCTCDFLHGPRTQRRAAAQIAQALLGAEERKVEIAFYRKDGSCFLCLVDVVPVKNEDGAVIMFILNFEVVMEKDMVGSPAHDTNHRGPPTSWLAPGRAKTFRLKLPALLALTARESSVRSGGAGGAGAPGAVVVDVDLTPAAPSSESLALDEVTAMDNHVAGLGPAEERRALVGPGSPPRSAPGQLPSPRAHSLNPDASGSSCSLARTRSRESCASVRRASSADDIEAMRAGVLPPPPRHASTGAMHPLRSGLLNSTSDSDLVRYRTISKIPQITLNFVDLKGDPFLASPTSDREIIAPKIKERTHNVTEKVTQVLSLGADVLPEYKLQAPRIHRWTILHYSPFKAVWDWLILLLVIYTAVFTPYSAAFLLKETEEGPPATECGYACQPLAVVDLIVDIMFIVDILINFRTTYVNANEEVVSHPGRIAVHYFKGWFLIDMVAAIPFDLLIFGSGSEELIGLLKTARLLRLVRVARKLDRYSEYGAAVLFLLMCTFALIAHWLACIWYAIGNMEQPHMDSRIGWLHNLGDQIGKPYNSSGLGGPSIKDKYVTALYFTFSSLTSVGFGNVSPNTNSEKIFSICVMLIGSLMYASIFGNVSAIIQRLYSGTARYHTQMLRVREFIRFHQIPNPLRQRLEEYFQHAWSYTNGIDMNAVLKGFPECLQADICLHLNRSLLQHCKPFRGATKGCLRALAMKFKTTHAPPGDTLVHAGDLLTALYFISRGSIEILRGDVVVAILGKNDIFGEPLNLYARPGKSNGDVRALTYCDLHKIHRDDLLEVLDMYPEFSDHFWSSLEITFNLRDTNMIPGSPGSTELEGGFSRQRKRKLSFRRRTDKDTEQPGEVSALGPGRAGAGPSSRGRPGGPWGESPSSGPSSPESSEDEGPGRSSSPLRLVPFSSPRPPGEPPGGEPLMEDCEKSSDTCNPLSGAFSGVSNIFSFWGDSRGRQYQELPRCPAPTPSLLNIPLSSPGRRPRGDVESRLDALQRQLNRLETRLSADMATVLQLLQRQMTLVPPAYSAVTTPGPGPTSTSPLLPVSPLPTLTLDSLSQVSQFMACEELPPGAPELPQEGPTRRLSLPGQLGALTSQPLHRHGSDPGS", "experiment": "primary screen, population patch clamp on CHO cells stably expressing hERG; higher = less effect of the substance", "units": {"hERG current change (%, negative = inhibition) at 10uM": "%"}}
{"smiles": "O=[N+]([O-])c1ccc(CSc2nc3ccccc3[nH]2)cc1", "hERG current change (%, negative = inhibition) at 10uM": -54.2}
{"smiles": "CC(C)C[C@H](NC(=O)c1nc[nH]c1C(=O)NCc1ccc(CNC(=O)OC(C)(C)C)cc1)C(=O)OC(C)(C)C", "hERG current change (%, negative = inhibition) at 10uM": 2.06}
{"smiles": "Cc1ccccc1CN(C)CCc1ccccn1.O=C(O)C(=O)O", "hERG current change (%, negative = inhibition) at 10uM": -7.25}
{"smiles": "COc1ccc(OC)c(C2=Nn3c(nnc3-c3ccco3)SC2)c1", "hERG current change (%, negative = inhibition) at 10uM": -12.6}
{"smiles": "COc1ccc(C2=NS(=O)(=O)N(C)C(C(=O)NCc3ccc4c(c3)OCO4)=C2)cc1", "hERG current change (%, negative = inhibition) at 10uM": -63.3}
{"smiles": "O=C(COC(=O)c1ccc(F)cc1F)NCCC1=CCCCC1", "hERG current change (%, negative = inhibition) at 10uM": 10.6}
{"smiles": "CC(C)(C)SCCNC(=O)CSCc1ccc([N+](=O)[O-])cc1", "hERG current change (%, negative = inhibition) at 10uM": -63.1}
{"smiles": "Cc1cc(C)n(C(=O)CNC(=O)C(c2ccccc2)c2ccccc2)n1", "hERG current change (%, negative = inhibition) at 10uM": -3}
{"smiles": "O=C(c1cnn2c1NC(c1ccc(Br)cc1)CC2C(F)(F)F)N1CCN(C23CC4CC(CC(C4)C2)C3)CC1", "note": "(stereo not drawn)", "hERG current change (%, negative = inhibition) at 10uM": -7.5}
{"smiles": "O=C(C1CCCN(S(=O)(=O)c2ccccc2)C1)N1CCN(c2ccccc2)CC1", "note": "(stereo not drawn)", "hERG current change (%, negative = inhibition) at 10uM": -54.8}
{"smiles": "CCN(CC)S(=O)(=O)c1ccc(Cl)c(C(=O)Oc2cccnc2)c1", "hERG current change (%, negative = inhibition) at 10uM": -36.8}
{"smiles": "COc1ccc(CNCc2ccc3ccccc3c2)c(OC)c1.O=C(O)C(=O)O", "hERG current change (%, negative = inhibition) at 10uM": -68.3}
{"smiles": "COCCCN(C(=O)CSCC(=O)Nc1cccc(C)c1)c1c(N)n(Cc2ccccc2)c(=O)[nH]c1=O", "hERG current change (%, negative = inhibition) at 10uM": 11.3}
{"smiles": "CNC(=O)Nc1ccc(Cl)cc1", "hERG current change (%, negative = inhibition) at 10uM": 7.56}
{"smiles": "COc1ccc(OC)c(-c2csc(NC(=O)CSc3nnnn3C)n2)c1", "hERG current change (%, negative = inhibition) at 10uM": 4.17}
{"smiles": "O=C(CN1CCN(Cc2ccc3c(c2)OCO3)CC1)Nc1ccc2c(c1)OCO2", "hERG current change (%, negative = inhibition) at 10uM": -72.5}
{"smiles": "COc1cc(/C=C2/N=C(C3CCCCC3)OC2=O)cc(OC)c1OC", "hERG current change (%, negative = inhibition) at 10uM": -17.5}
{"smiles": "COc1ccc(C2=Nn3c(nnc3-c3ccccc3)SC2)cc1OC", "hERG current change (%, negative = inhibition) at 10uM": 7.08}
{"smiles": "O=C(O)C1CCCCC1C(=O)NCCc1ccncc1", "note": "(stereo not drawn)", "hERG current change (%, negative = inhibition) at 10uM": 1.96}
{"smiles": "CCOc1cc(C#N)ccc1OCC(=O)N1CCN(C(=O)c2cccs2)CC1", "hERG current change (%, negative = inhibition) at 10uM": -67.7}
{"smiles": "CCCn1c(N2CCN(S(=O)(=O)Cc3ccccc3)CC2)nc2ccccc21", "hERG current change (%, negative = inhibition) at 10uM": 4.46}
{"smiles": "Cl.O=C(O)C1=CCCNC1", "hERG current change (%, negative = inhibition) at 10uM": -54.4}
{"smiles": "Cc1ccc(-n2ncc3c2CC(C)(C)CC3NC(=O)CCN2CCCO2)cc1", "note": "(stereo not drawn)", "hERG current change (%, negative = inhibition) at 10uM": -37.7}
{"smiles": "O=C(Cc1cccs1)Nc1cc(S(=O)(=O)N2CCCCC2)ccc1Cl", "hERG current change (%, negative = inhibition) at 10uM": -0.378}
{"smiles": "CS(=O)(=O)N1CCC(C(=O)Nc2cccc(C(F)(F)F)c2)CC1", "hERG current change (%, negative = inhibition) at 10uM": -14.2}
{"smiles": "COC(=O)c1ccc(OCCn2cnc3ccccc3c2=O)cc1", "hERG current change (%, negative = inhibition) at 10uM": -11.2}
{"smiles": "CN(Cc1cccc(Cl)c1Cl)CC(O)COc1ccccc1.O=C(O)C(=O)O", "note": "(stereo not drawn)", "hERG current change (%, negative = inhibition) at 10uM": -12}
{"smiles": "Cc1ccc(C(=O)OCc2cn(-c3ccccc3)nn2)cc1", "hERG current change (%, negative = inhibition) at 10uM": -7.92}
{"smiles": "O=C(CSC1CS(=O)(=O)c2cc([N+](=O)[O-])ccc21)NNC(=O)c1ccccc1", "note": "(stereo not drawn)", "hERG current change (%, negative = inhibition) at 10uM": -20.7}
{"smiles": "CCc1ccc(CCC(=O)Nc2ccc(C)c(C)c2)o1", "hERG current change (%, negative = inhibition) at 10uM": -20.8}
{"smiles": "COC(=O)c1ccc(-c2c(-c3ccccc3)ncc3cc(F)ccc23)cc1", "hERG current change (%, negative = inhibition) at 10uM": 7.97}
{"smiles": "COC(=O)c1cc(S(=O)(=O)NCC2CCN(Cc3ccc(F)cc3)CC2)c[nH]1", "hERG current change (%, negative = inhibition) at 10uM": -57}
{"smiles": "O=C(/C=C/c1ccc(Cl)cc1)Nc1ccccc1N1CCOCC1", "hERG current change (%, negative = inhibition) at 10uM": 2.84}
{"smiles": "CCc1ccc(-c2nc(CN3CCC(C(=O)NCc4ccccc4OC)CC3)c(C)o2)cc1", "hERG current change (%, negative = inhibition) at 10uM": -68.4}
{"smiles": "CCOC(=O)/C(C#N)=C/c1ccc(N2CCN(C)CC2)cc1", "hERG current change (%, negative = inhibition) at 10uM": -27.8}
{"smiles": "Nc1c(C=C2C=CC(=O)C=C2)c(=O)nc2sc(CC(=O)N3CCCCC3)nn12", "hERG current change (%, negative = inhibition) at 10uM": 15.6}
{"smiles": "O=C(CN1C(=O)C2CC=CCC2C1=O)Nc1cc(C(F)(F)F)ccc1N1CCCC1", "note": "(stereo not drawn)", "hERG current change (%, negative = inhibition) at 10uM": -24.6}
{"smiles": "O=c1c2ccccc2c(=O)n(Cc2ccccc2)n1Cc1ccccc1", "hERG current change (%, negative = inhibition) at 10uM": 16.8}
{"smiles": "CCc1ccc(NC(=O)C(=O)NCC2CCCO2)cc1", "note": "(stereo not drawn)", "hERG current change (%, negative = inhibition) at 10uM": 10}
{"smiles": "CCOC(=O)N1CCc2c(sc(NC(=O)CN3CCOCC3)c2C(=O)Nc2ccccc2)C1", "hERG current change (%, negative = inhibition) at 10uM": -68.8}
{"smiles": "CCCn1c2ccccc2c2nnc(SCC(=O)Nc3cc(C)on3)nc21", "hERG current change (%, negative = inhibition) at 10uM": -0.11}
{"smiles": "CC(OC(=O)c1ccccc1C(=O)N(C)c1ccccc1)C(=O)Nc1ccc(C(N)=O)cc1", "note": "(stereo not drawn)", "hERG current change (%, negative = inhibition) at 10uM": -4.36}
{"smiles": "COc1ccc(S(=O)(=O)N2CCCC2=O)cc1N(C)S(C)(=O)=O", "hERG current change (%, negative = inhibition) at 10uM": 13.8}
{"smiles": "CCOC(=O)C1CCN(C(=O)CNC(=O)Cn2c(C)cc3ccccc3c2=O)CC1", "hERG current change (%, negative = inhibition) at 10uM": 6.61}
{"smiles": "O=C(NCc1nc(-c2ccc(C(F)(F)F)cc2)no1)c1cccs1", "hERG current change (%, negative = inhibition) at 10uM": 5.51}
{"smiles": "Cc1ccc(C(=O)OCC(=O)N(C)C2CCS(=O)(=O)C2)cc1S(=O)(=O)N1CCCCC1", "note": "(stereo not drawn)", "hERG current change (%, negative = inhibition) at 10uM": -16.5}
{"smiles": "Cc1ccnc(NS(=O)(=O)c2ccc(NS(=O)(=O)Cc3ccccc3)cc2)n1", "hERG current change (%, negative = inhibition) at 10uM": 9.43}
{"smiles": "O=C(Nc1ccccc1)C1CCN(C(=O)c2ccccc2)CC1", "hERG current change (%, negative = inhibition) at 10uM": 4.62}
{"smiles": "O=C(N/N=C/c1ccoc1)c1cc(Br)ccc1O", "hERG current change (%, negative = inhibition) at 10uM": 14.2}
{"smiles": "COc1ccc(-n2c(O)c(/C=N/n3cnnc3)c3ccccc3c2=O)cc1", "hERG current change (%, negative = inhibition) at 10uM": -1.22}
{"smiles": "CCCc1c(O)nc(SCc2ccccc2)[nH]c1=O", "hERG current change (%, negative = inhibition) at 10uM": 0.68}
